The target in assay [1] is Retinoic acid receptor RXR-alpha (Homo sapiens) (UniProt P19793). The experiment in a line: qHTS assay to identify small molecule agonists of the RXR signaling pathway (AID 1159527; calls by dose curve; note: nearly all actives have a fitted effect of over 35% in size). A digest of the protocol:
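Beta-lactamase reporter assay, agonist format. Engineered HEK 293T line, charcoal-stripped FBS at 2%, overnight (16 hr) exposure, fluorescence at 460 and 530 nm after 405 nm excitation.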
In general terms: qHTS replaces the single test concentration by a dilution series.

Assay [2] is described as follows: qHTS assay to identify small molecule agonists of the RXR signaling pathway - cell viability counter screen (AID 1159529).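 Note: HEK 293T cells carrying an RXR-alpha UAS beta-lactamase reporter; series mostly up to about 77 µM; nearly all actives have a fitted effect of over 50% in size.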 A digest of the protocol:
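Same-well viability check after the LiveBLAzer FRET read: CellTiter-Glo added, luminescence measured after 30 min at room temperature. Reporter HEK 293T cells had been treated with compounds for 16 hr following a 5 hr preincubation.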

The nature of assay [3]: qHTS assay to identify small molecule antagonists of the retinoid acid receptor (RAR) signaling pathway - cell viability counter screen (AID 1159551). Note: nearly all actives have a fitted effect of over 35% in size. A digest of the protocol: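 C3RL4 cells were seeded overnight at 37 C, then treated with compounds plus 1 uM (final) retinol for 6 h at 37 C. Viability was read as ATP by CellTiter-Glo luminescence after 30 min at room temperature.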

The nature of assay [4]: qHTS assay to identify small molecule antagonists of the retinoic acid receptor (RAR) signaling pathway (AID 1159552; note: nearly all actives have a fitted effect of over 50% in size). A digest of the protocol:
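Readout: luciferase luminescence, 30 min post-reagent at RT. Setup: C3RL4 RARE reporter cells, compounds plus retinol 1 uM final, 6 hr incubation at 37 C and 5% CO2.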

Assay [5] is described as follows: qHTS assay to identify small molecule antagonists of the estrogen related receptor (ERR) signaling pathway from Tox21 library - cell viability counter screen (AID 1224834). Note: nearly all actives have a fitted effect of over 30% in size. Note: potency is the fitted concentration of half-maximal effect. Put shortly:
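ERR reporter cells were plated 6 h before compound addition, then exposed to test compounds in DMSO for 17.5 h at 37 C. Viability was read as CellTiter-Fluor fluorescence after a 30-minute incubation at 37 C.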

In assay [6] the target is Luciferin 4-monooxygenase (Photinus pyralis) (UniProt P08659). The experiment in a line: qHTS assay to identify small molecule inhibitors of firefly luciferase (AID 1224835). For activity change, negative = inhibition: series mostly up to about 120 µM. Note: nearly all actives have a fitted effect of over 25% in size. Note: potency is the fitted concentration of half-maximal effect. Put shortly:
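Quantitative HTS format; KM concentrations of both substrates. Purified P. pyralis FLuc activity quantified from luminescence images.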

Assay [7] deals with Nuclear receptor subfamily 1 group I member 3 (Homo sapiens) (UniProt Q14994). Nature of the assay: qHTS assay to identify small molecule antagonists of the constitutive androstane receptor (CAR) signaling pathway (AID 1224838). Note: nearly all actives have a fitted effect of over 40% in size. A digest of the protocol: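 HepG2 cells stably co-transfected with hCAR and a CYP2B6-2.2kb luciferase reporter were seeded 4 h before compound addition at 15 concentrations. Cells were stimulated with 50 nM CITCO (final) for 24 h at 37 C; luciferase luminescence was then read.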

Assay [8] shares this target. The experiment in a line: qHTS assay to identify small molecule agonists of the constitutive androstane receptor (CAR) signaling pathway (AID 1224839). Note: series mostly up to about 92 µM; nearly all actives have a fitted effect of over 15% in size. A digest of the protocol: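 In this screen, CAR-driven CYP2B6 promoter activity is measured by luminescence in HepG2-CYP2B6-hCAR cells after 24 h with test compounds and 0.75 uM PK11195 (final concentration).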
Assay [9] is described as follows: qHTS assay to identify small molecule agonists of the retinoic acid receptor (RAR) signaling pathway (AID 1159553). Put shortly:
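C3RL4 cells carrying a RARE luciferase reporter were plated overnight at 37 C, then exposed to compounds in DMSO for 6 hr at 37 C and 5% CO2. Luminescence was read 30 min after luciferase reagent addition at room temperature.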

A short description of assay [10]: qHTS assay to identify small molecule agonists of the constitutive androstane receptor (CAR) signaling pathway - cell viability counter screen (AID 1224836). Note: series mostly up to about 92 µM; nearly all actives have a fitted effect of over 45% in size. A digest of the protocol:
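Compound titrations (15 concentrations) went onto HepG2-CYP2B6-hCAR cells 4 h after seeding, alongside PK11195 at a final 0.75 uM; a 23 h, 37 C/5% CO2 incubation preceded CellTiter-Fluor viability measurement.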

Assay [11] is described as follows: qHTS assay to identify small molecule antagonists of the constitutive androstane receptor (CAR) signaling pathway - cell viability counter screen (AID 1224837). Note: series mostly up to about 92 µM; nearly all actives have a fitted effect of over 45% in size. A digest of the protocol:
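HepG2 cells stably expressing hCAR and a CYP2B6-2.2kb reporter were plated and pre-incubated 4 hr at 37 C/5% CO2, then given compounds at 15 concentrations plus 50 nM CITCO (final). After 23 hr, viability was read by CellTiter-Fluor fluorescence.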

Assay [12] can be described thus: qHTS assay to identify small molecule antagonists of the estrogen related receptor signaling pathway with the pleiotropic PPARgamma coactivator (PGC) from Tox21 10K library - cell viability counter screen (AID 1224840; active = well fitted cell-killing curve with a large enough effect in the repeat runs, not every such curve was filed as active; note: nearly all actives have a fitted effect of over 40% in size). Put shortly:
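PGC/ERR cells were seeded at 2,000 cells/well and left 6 hours at 37 C/5% CO2 before pin-tool addition of compounds in DMSO. After 17.5 hours at 37 C, CellTiter-Fluor was added and fluorescence read 30 minutes later.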

Assay [13] in a line: qHTS assay to identify small molecule antagonists of the estrogen related receptor signaling pathway with the pleiotropic PPARgamma coactivator (PGC) from Tox21 10K library (AID 1224841; call rule not given here; note: series mostly up to about 92 µM; actives are mostly falling curves and most rising ones were filed inactive; nearly all actives have a fitted effect of over 50% in size). A digest of the protocol: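 PGC/ERR reporter cells were seeded at 2,000 cells/well and held 6 hours at 37 C/5% CO2 before pin-tool addition of compounds in DMSO. After 18 hours at 37 C, One-Glo was added and luminescence read after 30 minutes at room temperature.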

Assay [14] is described as follows: qHTS assay to identify small molecule agonists of the estrogen related receptor signaling pathway with the pleiotropic PPARgamma coactivator (PGC) from Tox21 10K library (AID 1224842). Note: nearly all actives have a fitted effect of over 15% in size. A digest of the protocol:
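PGC/ERR reporter cells (NTP line) were seeded 2,000 per well, rested 6 h at 37 C/5% CO2, then pin-dosed with compounds in DMSO for 18 h at 37 C; luciferase read by One-Glo luminescence after 30 min at room temperature.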

Assay [15] is described as follows: qHTS assay to identify small molecule antagonists of the estrogen related receptor (ERR) signaling pathway - cell viability counter screen (AID 1224818).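 Note: series mostly up to about 46 µM; viability measured after 17.5 h of compound exposure.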 Put shortly: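 ERR reporter cells plated 6 h at 37 C/5% CO2, then compounds in DMSO pin-transferred and incubated 17.5 h at 37 C. Viability read as CellTiter-Fluor fluorescence after 30 min at 37 C.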
The nature of assay [16]: qHTS assay to identify small molecule antagonists of the estrogen related receptor signaling pathway with the pleiotropic PPARgamma coactivator (PGC) cell viability counter screen (AID 1224822; note: series mostly up to about 46 µM). Put shortly:
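PGC/ERR cells were seeded at 2,000 cells/well, rested 6 h at 37 C/5% CO2, then given compounds in DMSO by pin tool and incubated 17.5 h at 37 C. Viability came from CellTiter-Fluor fluorescence after 30 min.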

Inconclusive results are not listed. A number with no mark means an inactive call. The source made the active and inactive calls. Unless noted, calls come from the whole dose curve; as a rule, active = well fitted curve in the direction sought with a large enough effect in the repeat runs; inconclusive = weak or mixed curves; inactive = no such curve, though single readings can be large; an effect the other way counts as inactive or inconclusive.

The record followed here is PubChem BioAssay (Tox21).
% is set by controls: 0 for no effect and ±100 for the full control effect.

Sequence of Nuclear receptor subfamily 1 group I member 3 (Homo sapiens) (Q14994 whole entry, looked up): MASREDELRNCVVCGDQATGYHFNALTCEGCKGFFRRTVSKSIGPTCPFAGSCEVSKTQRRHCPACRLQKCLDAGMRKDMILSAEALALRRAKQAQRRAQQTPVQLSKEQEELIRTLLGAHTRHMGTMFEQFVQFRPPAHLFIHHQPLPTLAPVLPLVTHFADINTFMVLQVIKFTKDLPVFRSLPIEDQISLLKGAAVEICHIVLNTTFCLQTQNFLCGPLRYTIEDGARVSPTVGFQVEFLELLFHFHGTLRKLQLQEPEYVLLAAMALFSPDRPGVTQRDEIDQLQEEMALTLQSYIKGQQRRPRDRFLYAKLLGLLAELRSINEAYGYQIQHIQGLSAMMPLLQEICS
Sequence of Luciferin 4-monooxygenase (Photinus pyralis) (P08659 whole entry, looked up): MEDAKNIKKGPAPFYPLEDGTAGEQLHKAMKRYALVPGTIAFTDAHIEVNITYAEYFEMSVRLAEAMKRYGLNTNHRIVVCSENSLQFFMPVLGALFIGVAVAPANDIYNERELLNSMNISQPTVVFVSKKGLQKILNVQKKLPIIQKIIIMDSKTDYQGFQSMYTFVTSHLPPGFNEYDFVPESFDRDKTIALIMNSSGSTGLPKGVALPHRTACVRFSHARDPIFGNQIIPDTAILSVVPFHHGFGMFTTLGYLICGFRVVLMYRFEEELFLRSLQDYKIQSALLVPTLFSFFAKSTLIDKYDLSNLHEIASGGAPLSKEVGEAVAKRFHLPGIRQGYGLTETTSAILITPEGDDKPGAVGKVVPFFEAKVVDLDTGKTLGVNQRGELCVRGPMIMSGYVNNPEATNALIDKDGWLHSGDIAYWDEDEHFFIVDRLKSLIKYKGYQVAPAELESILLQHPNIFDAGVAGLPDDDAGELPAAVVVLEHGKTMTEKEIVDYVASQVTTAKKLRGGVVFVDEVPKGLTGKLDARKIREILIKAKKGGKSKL
Sequence of Retinoic acid receptor RXR-alpha (Homo sapiens) (P19793 whole entry, looked up): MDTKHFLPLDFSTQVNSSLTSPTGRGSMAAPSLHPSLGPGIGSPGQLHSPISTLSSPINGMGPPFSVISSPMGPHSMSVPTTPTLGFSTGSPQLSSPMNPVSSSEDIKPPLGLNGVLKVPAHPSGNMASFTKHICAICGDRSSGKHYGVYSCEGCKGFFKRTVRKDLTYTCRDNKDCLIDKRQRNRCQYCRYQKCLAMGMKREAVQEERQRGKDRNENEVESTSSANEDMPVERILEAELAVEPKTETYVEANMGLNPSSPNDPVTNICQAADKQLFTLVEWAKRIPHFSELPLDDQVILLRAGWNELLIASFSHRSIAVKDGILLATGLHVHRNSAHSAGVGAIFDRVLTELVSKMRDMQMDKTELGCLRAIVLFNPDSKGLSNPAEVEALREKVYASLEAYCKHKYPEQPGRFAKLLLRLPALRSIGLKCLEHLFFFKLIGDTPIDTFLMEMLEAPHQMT

In the case of `CC(=O)Nc1ccc(S(=O)(=O)Nc2ccc([N+](=O)[O-])cc2)cc1`, the Potency result in assay [1], in assay [6] and in assay [8] was “inactive” each time. Besides, the result in assay [2], in assay [3], in assay [4] and in assay [7] was inactive. Besides, the Potency in assay [5] was 23.7 µM (active).

With `CC(=C(CCOC(=O)C(C)C)SSC(CCOC(=O)C(C)C)=C(C)N(C=O)Cc1cnc(C)nc1N)N(C=O)Cc1cnc(C)nc1N`, the Potency result in assay [1], in [9], in assay [5], in assay [6], in [10] and in assay [11] was “inactive” each time. Further, the Potency entry in assay [8] and in [13] was “inactive” each time. The outcome in assay [2], in assay [3], in [7], in assay [12] and in [14] was inactive.

With `CC[C@H](C)C(=O)O[C@H]1C[C@H](O)C=C2C=C[C@H](C)[C@H](CC[C@@H](O)C[C@@H](O)CC(=O)O)[C@H]21`, the Potency result in [1], in [5] and in assay [11] was “inactive” each time. The result in [2], in [3], in [4] and in [12] was inactive.

`COc1ccc2c(c1)C(=O)N(CCc1ccc(S(=O)(=O)NC(=O)NC3CCCCC3)cc1)C(=O)C2(C)C`: the Potency entry in [1], in [9], in [5], in assay [6], in [10] and in assay [11] was “inactive” throughout. The Potency result in assay [8] was “inactive”. Moreover, the call in [2], in assay [3] and in assay [12] was inactive.

`O=C(O)C(=O)Cc1ccccc1`: the Potency entry in assay [1], in assay [5], in assay [6], in assay [11] and in assay [8] was “inactive” in each case. Moreover, the result in assay [2], in assay [3], in [4], in [7] and in assay [12] was inactive.

For `Cc1[nH]cnc1-c1ccc(Cl)cc1`, the Potency entry in assay [1], in assay [5], in [10] and in assay [11] was “inactive” each time. Also, the call in assay [2], in [3], in assay [4], in [7] and in assay [12] was inactive.

For `CN1C(C)(C)CCCC1(C)C`, the Potency result in [1], in [9], in [5], in assay [6], in assay [10] and in assay [11] was “inactive” each time. In addition, the outcome in assay [2], in assay [3] and in [12] was inactive.

As for `O=C(c1ccc(O)cc1)c1ccc(O)c(O)c1O`, the Potency entry in [1] and in [13] was “inactive” in each case. In addition, the compound was classed as inactive in [2], in [3], in [4], in [7], in assay [12] and in [14]. Also, the Potency in assay [6] is 63.5 µM (active).

Consider `CNC(=O)[C@H]1O[C@@H](n2cnc3c(NCc4cc(Cl)ccc4OCc4cc(C)no4)ncnc32)[C@H](O)[C@@H]1N`, for which the Potency result in assay [1], in assay [5], in assay [6], in assay [10], in assay [11] and in assay [8] was “inactive” each time. Besides, the Potency result in assay [13] was “inactive”. Further, the result in assay [2], in assay [3], in [7], in assay [12] and in [14] was inactive.

With `Cc1nc2n(c(=O)c1CCN1CCC(c3noc4cc(F)ccc34)CC1)CCC[C@H]2O`, the figures for the activation in [1], in assay [8] and in assay [14] were 4.51% [at 15.8 µM], -1.43% [at 19 µM] and -0.0623% [at 19 µM], respectively. The activity change, negative = cytotoxicity in assay [2] is -5.89% [at 15.8 µM]; in [3], 0.276% [at 19 µM]; in assay [11], 1.56% [at 19 µM]. In addition, the viability change, negative = cytotoxic in assay [5] is 0.131% [at 19 µM]; in assay [10], 2.64% [at 19 µM]; in [12], 11.2% [at 19 µM]. Besides, the activity change, negative = inhibition in [6] is 0.0649% [at 23.6 µM]. The figures for the activity, negative = inhibition in [7] and in assay [13] were 20.8% [at 19 µM] and -0.225% [at 19 µM], respectively.

On to `Cc1cccc(OCC(O)CNC(C)(C)C)c1C` (centres undefined), for which the Potency entry in [1], in assay [5], in assay [6], in assay [10], in [11] and in [8] was “inactive” each time. For the same compound, the call in [2], in [3], in [7] and in [12] was inactive.

Turning to `CCCN1C[C@H](CSC)C[C@@H]2c3cccc4[nH]cc(c34)C[C@H]21`, the Potency result in assay [1], in [5], in [6], in assay [10] and in assay [11] was “inactive” in each case. The result in assay [2], in assay [3], in assay [15], in assay [16] and in assay [12] was inactive.
